Sampled rows, rich in hits. Any-hit rate of the full collection: about 1%.
RXFP1 antag: RXFP1 (human) relaxin receptor antagonism; Q9HBX9; HEK293-RXFP1, relaxin-stimulated cAMP HTRF, 30 min; hits give low values; activity change, negative = inhibition, % at 57.5 µM; 0.59% of 350,000 active; AID 1259400;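 active = activity change of -60% or lower, but not beyond a set lower limit; inconclusive = change between -60% and -40%, or beyond the set limit; inactive = change above -40%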; also: % is scaled to controls: 0 for no effect and ±100 for the full control effect
gsp antag: antagonists of gsp mutant (McCune-Albright syndrome); gsp-mutant cells, cAMP HTRF, 30 min; Potency, µM (series often up to 76.9 µM), for inactives: at the top dose activity change, negative = inhibition, hits mostly inhibitors; 0.4% of 340,000 active; AID 624288; calls by dose curve; cell line not stated here;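 also: intracellular cAMP measured with PDE inhibitor Ro 20-1724 present during compound exposure; potency is read from the fitted curve at half-maximal effect; % is scaled to controls: 0 for no effect and ±100 for the full control effect; nearly all actives have a fitted effect of over 65% in size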
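Measurement of cellular cAMP by homogeneous time-resolved fluorescence following a 30 min compound exposure at 37C. The PDE inhibitor […] was present throughout; the assay buffer was DPBS with 0.05% BSA and 0.005% Tween 20.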
TSHR antagonist: blocks TSH signaling through the human TSH receptor; P16473; TSHR-expressing cells, TSH-stimulated cAMP HTRF, 2 h; hits give low values; activity change, negative = inhibition, % at 11.5 µM; 0.2% of 330,000 active;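 active = activity change below a set negative limit, meaning inhibition stronger than a set level, cut at about -70% in these data; inconclusive = activity change between two set negative limits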; also: % is scaled to controls: 0 for no effect and ±100 for the full control effect
Target sequence (P16473 whole entry, looked up): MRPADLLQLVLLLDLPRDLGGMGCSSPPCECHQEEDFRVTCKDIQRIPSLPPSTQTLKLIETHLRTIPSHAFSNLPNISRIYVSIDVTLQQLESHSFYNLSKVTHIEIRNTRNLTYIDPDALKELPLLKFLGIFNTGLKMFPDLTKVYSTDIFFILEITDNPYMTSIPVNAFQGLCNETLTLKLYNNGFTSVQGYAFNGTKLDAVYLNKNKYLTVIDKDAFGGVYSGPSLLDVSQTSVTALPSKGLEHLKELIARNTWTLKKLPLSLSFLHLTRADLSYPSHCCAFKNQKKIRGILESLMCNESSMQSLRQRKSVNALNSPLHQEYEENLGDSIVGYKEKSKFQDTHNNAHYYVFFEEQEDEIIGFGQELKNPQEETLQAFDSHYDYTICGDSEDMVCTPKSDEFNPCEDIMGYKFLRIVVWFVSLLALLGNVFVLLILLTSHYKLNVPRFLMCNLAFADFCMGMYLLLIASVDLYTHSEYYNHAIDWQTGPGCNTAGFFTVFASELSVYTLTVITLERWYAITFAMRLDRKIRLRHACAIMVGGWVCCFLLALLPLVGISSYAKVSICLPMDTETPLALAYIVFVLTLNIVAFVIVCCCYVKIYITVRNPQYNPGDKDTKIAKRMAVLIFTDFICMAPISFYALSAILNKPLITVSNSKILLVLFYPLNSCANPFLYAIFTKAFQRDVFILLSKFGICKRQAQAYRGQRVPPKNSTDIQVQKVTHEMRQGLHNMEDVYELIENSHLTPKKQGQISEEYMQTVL
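TSHR-expressing cells, 200/well, pre-treated with compound, then stimulated with EC80 TSH (4nM final) for 2 hours at 37 deg C. cAMP measured by competitive HTRF: anti-cAMP cryptate antibody in lysis buffer plus cAMP-d2, read after 30 minutes at room temperature.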
RXFP1 agonist: RXFP1 (human) receptor agonism. HEK293T-RXFP1 cAMP TR-FRET, 30 min; response scale: percent of porcine relaxin response, buffer zero. Potency, µM (series often up to 57.5 µM), inactives show at the top dose activation, hits mostly activators. 0.3% of 370,000 active. AID 2676; active = well fitted activation curve with a large enough effect; inconclusive = small, poorly fitted or top-dose-only effect; also: potency is read from the fitted curve at half-maximal effect; % is scaled to controls: 0 for no effect and ±100 for the full control effect; nearly all actives have a fitted effect of over 60% in size
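HEK293 cells stably expressing RXFP1, treated 30 min at 37C with compounds plus PDE4 inhibitor Ro 20174; cAMP measured by HTRF TR-FRET. Normalized to buffer and 29 nM porcine relaxin; EC50 by Hill fit.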
gsp agonist: gsp mutant agonism; gsp mutant cells, cAMP HTRF, 30 min; Potency, µM (highest dose often 76.9 µM), without a hit: at the highest dose activation (cAMP increase), most hits filed as activators; 0.13% of 340,000 active; AID 624287; active = well fitted activation curve with a large enough effect; inconclusive = small, poorly fitted or top-dose-only effect, or another doubt; inactive = no such curve, though single readings can be large or run the other way; cell line not stated here;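 also: phosphodiesterase inhibitor Ro 20-1724 added with compounds to block cAMP breakdown; potency is read from the fitted curve at half-maximal effect; nearly all actives have a fitted effect of over 60% in size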
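Cells stably selected in G418 were plated at 2000/well, grown 16-24 hr, then given compounds in DMSO with the PDE inhibitor […] (300 uM solution added) for 30 min at 37C; cAMP was read by HTRF.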
Active calls of the source: *; ? = inconclusive; / = no result given; [ ] = dose if it differs, or a comment.

SMILES | RXFP1 antag | gsp antag | TSHR antagonist | RXFP1 agonist | gsp agonist
CCS(=O)(=O)c1ncc(Cl)c(C(=O)Nc2ccc(C)cc2)n1 | -78.3* | ? | -39.0 | 0.7% | 4.8%
Cc1ccc(C)c(N2CCN(C(=O)C3CCN(c4nc5ccc(C)cc5[nH]4)CC3)CC2)c1 | -69.2* | / | / | 3.9% | /
CCOC(=O)N1CCc2c(sc(NCc3cccc(F)c3)c2C(=O)Nc2ccc(OCC)cc2)C1 | -9.8 | / | / | -8.1% | /
C#CC(c1ccccc1)(c1ccccc1)n1ccnc1 | 10.3 | / | / | / | -7.5%
Cc1ccc(C)c(NC(=O)c2nc(S(=O)(=O)Cc3ccc(F)cc3)ncc2Cl)c1 | -24.4 | / | / | 0.2% | /
COc1ccc(NC(=O)Cn2cc(C(=O)c3ccccc3)c(=O)c3cc(OC)ccc32)c(OC)c1 | / | / | / | 3.7% | /
CC(=O)c1ccc(NC(=O)c2ccc(C)c(S(=O)(=O)N3CCOCC3)c2)cc1 | -1.8 | -29.9% | -13.1 | -4.7% | 11.0%[15.4 µM]
CC(=O)N[C@@H](CCC(N)=O)C(=O)O | -8.7 | / | / | / | /
CSc1cccc(NC(=O)C2CCN(S(=O)(=O)c3cnc[nH]3)CC2)c1 | -62.5* | 10.4% | 27.1 | 2.9% | -5.8%
CCOC(=O)c1ccc(NC2SC(=O)N(Cc3cccc(C(=O)O)c3)C2=O)cc1 (stereo not drawn) | -0.7 | / | / | -1.4% | /
O=C(CCN1C(=O)/C(=C\c2ccccc2Cl)SC1=S)Nc1cccnc1 | ? | 35.5µM* | -35.7 | 0.3% | -54.7%
O=C(CSc1nc2ccsc2c(=O)n1Cc1ccccc1F)NCc1ccccc1Cl | -30.8 | / | / | 1.1% | /
Cc1ccc(-c2noc(CCC(=O)NCCCN3CCN(c4cccc(Cl)c4)CC3)n2)cc1 | -64.0* | 10.2%[15.4 µM] | -9.4 | 1.2% | 19.3%
COc1cccc(-c2csc(N3CCC(C(N)=O)CC3)n2)c1 | / | / | -11.1 | / | /
C=CCn1c(=O)[nH]c2cc(C(=O)N3CCN(c4ccc(C(C)=O)cc4)CC3)ccc2c1=O | 23.9 | -23.5% | -11.0 | 2.7% | -21.2%
CC(=O)c1cc(-c2ccccc2)n(CCC(=O)Nc2ccc(C)cc2C)c1C | -62.2* | / | / | 0.0% | /
CCOC(=O)c1ccc(NC(=O)N2CC3CCCN3c3ccccc32)cc1 (stereo not drawn) | -11.7 | / | / | 0.5% | /
CCCCNC(C(=O)Nc1cccc(S(=O)(=O)N2CCOCC2)c1)c1ccccc1 (stereo not drawn) | -0.9 | 11.2µM* | -5.1 | 2.2% | -1.1%[15.4 µM]
O=C(O)c1cc(-c2ccc3c(c2)OCO3)nc2ccc(Br)cc12 | 25.0 | 25.9% | -11.0 | 15.8µM* | 10µM*
CCN1/C(=C\C(=S)Nc2ccccc2)Sc2ccccc21 | -18.6 | -10.9% | 13.1 | 2.0% | 16.4%[15.4 µM]
O=C(COc1cccc(C(F)(F)F)c1)NCC(c1ccco1)N1CCCCC1 (stereo not drawn) | -61.0* | 5.3% | -4.9 | 0.7% | -4.0%[15.4 µM]
O=c1c2[nH]c3ccc(Cl)cc3c2ncn1CCN1CCCCC1 | -13.9 | 3.2% | -9.7 | 1.2% | -4.1%
COc1ccc(-c2noc(-c3nnn(-c4ccc(C)cc4C)c3C)n2)cc1 | -10.9 | / | / | -0.9% | /
O=C(CCCn1c(=S)[nH]c2cc3c(cc2c1=O)OCO3)N1CCN(c2ccc(Cl)cc2)CC1 | -115.8* | -9.2% | -5.7 | 2.2% | -30.5%
COc1cc2c(cc1OC)C(C)N(C(=O)c1cc3c(s1)-c1c(C)cccc1OC3)CC2 (stereo not drawn) | / | 35.5µM* | 0.4 | 3.5% | -69.7%
SMILES | RXFP1 antag | gsp antag | TSHR antagonist | RXFP1 agonist | gsp agonist
Cc1ccc(-n2ncc(C(=O)NCCN3CCC(Cc4ccccc4)CC3)c2C2CCN(C(=O)OC(C)(C)C)CC2)cc1 | -68.7* | / | / | -2.5% | /
Cc1ccc(CNC(=O)CSc2ncc3c(n2)-c2ccc(Cl)cc2N(Cc2ccccc2)S3(=O)=O)cc1 | / | / | / | 28.2µM* | /
Cc1cccc(NC(=O)c2cc3c(=O)n(Cc4ccco4)ccc3nc2C)c1 | 3.0 | / | / | 2.7% | /
CSc1ccc(CCNC(=O)CCc2nnc3ccc(N4CCOCC4)nn23)cc1 | / | 2.2% | 1.7 | 25.5% | 15.8µM*
Cc1cc(C)c(S(=O)(=O)N2CCN(c3ccccn3)CC2)c(C)c1 | -95.1* | -15.1% | -5.7 | -1.4% | 8.4%[15.4 µM]
O=C(O)c1cccc2c1C(=O)N(CC1CCCO1)C2 (stereo not drawn) | -1.2 | -5.0% | 1.8 | -1.1% | 8.3%[15.4 µM]
CCC1CCCCN1CCCNC(=O)c1ccc2c(c1)N(Cc1cccc(Cl)c1)C(=O)c1ccccc1S2(=O)=O (stereo not drawn) | -24.4 | / | / | 0.1% | /
Cc1ccc(S(=O)(=O)N(C)CC(=O)Nc2cc(C)ccn2)cc1 | -82.8* | 2.0% | 7.0 | -0.7% | 0.7%[15.4 µM]
Clc1ccc(C2=NNC(=NCc3ccccc3)SC2)cc1 | -16.4 | 7.08µM* | 31.3 | -0.5% | 12.3%[15.4 µM]
CCc1ccc(CNC(=O)Cn2nc(-c3ccc(Cl)cc3)ccc2=O)cc1 | / | / | / | 2.6% | /
CCOc1ccccc1NC(=O)CN1c2ccccc2S(=O)(=O)c2ccccc21 | -3.7 | / | / | 18.3% | /
CC1=C(C(=O)Nc2ccccc2)C(c2cccs2)n2nc(SCc3ccccc3F)nc2N1 (stereo not drawn) | / | / | / | -2.1% | /
CC(C)(C)c1ccc(C(=O)Nc2ccc(F)cc2)s1 | ? | 1.6% | -44.1 | 31.6µM* | 16.9%
Nn1cnc2c([nH]c3ccccc32)c1=O | 1.2 | 4.4% | 36.8 | -1.0% | 1.6%
Clc1ccccc1C(c1ccccc1)(c1ccccc1)n1ccnc1 | -93.7* | ? | -14.1 | 1.5% | /
Cc1ccc(NC(=O)CSc2ccccc2NC(=O)c2ccccc2Cl)cc1Cl | -0.2 | 28.2µM* | -12.0 | 2.3% | -16.6%
Cc1cc(C)c(C)c(OCC(=O)Nc2ccc(S(=O)(=O)Nc3nc(C)cc(C)n3)cc2)c1 | -13.9 | / | / | 6.6% | /
O=C(Nc1cccc(C(F)(F)F)c1)c1cc(-c2ccc(Cl)cc2)on1 | / | / | / | 0.4% | /
Cc1cc(N/N=C/c2ccc(O)c(C)c2O)nc(-c2ccccc2O)n1 | -72.2* | -20.8% | -17.9 | -0.3% | ?
COc1ccc(OC)c(/C=N/NC(=O)CN2CCSCC2)c1 | 0.6 | 4.6% | -4.7 | 0.2% | 11.9%
Cc1ccc(-n2c(=O)c3c4c(sc3n(CC(=O)Nc3cccc(Cl)c3)c2=O)CCCCC4)cc1C | / | / | / | 6.0% | /
O=C(CCCn1c(=S)[nH]c2cc3c(cc2c1=O)OCO3)NC1CC1 | -71.7* | 15.8% | -2.7 | 4.1% | 0.0%
CC(CC(C#N)(c1ccccc1)C(C)C)N(C)C (stereo not drawn) | -4.5 | / | / | / | /
Cc1cccc(C)c1NC(=O)Cn1cc(C(=O)C2CC2)c2ccccc21 | -12.5 | / | / | -2.0% | /
O=[N+]([O-])c1ccc(S(=O)Cc2ccccc2)c([N+](=O)[O-])c1 (stereo not drawn) | -102.8* | -14.6% | / | / | -0.8%
O=S(=O)(NCCc1ccc(Cl)cc1)c1ccc(N2CCCCS2(=O)=O)cc1 | -3.4 | / | / | 1.8% | /
O=C(Nc1cccc(S(=O)(=O)Nc2ccc(Cl)cc2)c1)c1ccc(Cl)nc1 | -18.0 | 44.7µM* | -47.0 | 1.2% | -42.5%

Compound activity: PubChem BioAssay, National Center for Advancing Translational Sciences (NCATS)
